Compound activity from PubChem BioAssay.
Sfp inh – Sfp phosphopantetheinyl transferase inhibition. Q9F4F7. Biochemical Sfp PPTase activity, qHTS. Potency, µM, for inactives: largest response in the series, negative = inhibition, usual class: inhibitors. 310,000 compounds, 3.5% hits. AID 1490;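 further: the enzyme is Sfp with the accession as filed and its product quenches rhodamine fluorescence; 0% = enzyme reaction without inhibitor and -100% = no enzyme wells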
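With Hepes-Na pH 7.6 buffer containing 10 mM MgCl2, Sfp (15 nM) modified BHQ-2-YbbR (12.5 uM) using rhodamine-CoA (5 uM). Two reads 30 minutes apart at 525/598 nm yielded each well's rate.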
BAZ2B inh – BAZ2B (human) inhibition | AlphaScreen BAZ2B-H3K14Ac peptide displacement | Q9UIF8 | Potency, µM (highest dose often 114 µM), for inactives: top-dose activity change, negative = inhibition, hits mostly inhibitors | AID 504333 | 360,000 compounds, 4.4% hits; further: on the % scale 0 is the no-effect control and ±100 the full control effect; nearly all actives have a fitted effect of over 60% in size
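BAZ2B (50 nM) with biotin-H3(5-23)K14Ac peptide (50 nM) in PBS pH 7.4, 0.01% Tween-20, preformed 30 min, then compound 30 min at room temperature; top concentration 110uM. AlphaScreen streptavidin donor/nickel chelate acceptor beads (10 ug/mL final), 20 min dark, signal read.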
HP1b chromo inh – HP1-beta chromodomain-methylated histone interaction inhibition. P83916. AlphaScreen HP1-beta / biotin-H3K9me3 peptide binding. Potency, µM (highest dose often 114 µM), without a hit: at the top dose activity change, negative = inhibition, most hits filed as inhibitors. 390,000 compounds, 0.56% hits. AID 540317; further: nearly all actives have a fitted effect of over 70% in size
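AlphaScreen: HP1-beta (50 nM) preformed 30 min with biotin-H3(1-18)K9me3 peptide (50 nM) in PBS pH 7.4, 0.01% Tween-20. Compound added for 30 min at RT, then streptavidin donor/nickel chelate acceptor beads (10 ug/mL) for 30 min.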
PLK1 PBD block – blocks phosphopeptide binding to human PLK1 polo-box domain. P53350. Plk1 PBD binding of FITC phosphopeptide, fluorescence polarization. Potency, µM, inactives show max response, negative = inhibition, actives largely listed as inhibitors. 360,000 compounds, 2.8% hits; further: series mostly up to about 57 µM; on the % scale 0 is the no-effect control and ±100 the full control effect; nearly all actives have a fitted effect of over 65% in size
JMJD2A Tudor inh – blocks the human JMJD2A Tudor domain; 390,000 compounds, 4.4% hits; O75164; AlphaScreen JMJD2A-Tudor / H3K4me3 peptide binding; Potency, µM (top dose mostly 114 µM), without a hit: at the highest dose activity change, negative = inhibition, most hits filed as inhibitors; further: on the % scale 0 is the no-effect control and ±100 the full control effect; nearly all actives have a fitted effect of over 50% in size
G9a inh – inhibitors of human histone lysine methyltransferase G9a; 350,000 compounds, 8.8% hits; Potency, µM (titrated, usually from 102 µM), without a hit: top-dose activity, negative = inhibition, most hits filed as inhibitors; G9a H3K9 monomethylation, AlphaScreen, 2 h; AID 504332; Q96KQ7; further: on the % scale 0 is the no-effect control and ±100 the full control effect; nearly all actives have a fitted effect of over 75% in size
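Signal arises when biotinylated H3K9 peptide, once monomethylated, bridges streptavidin donor and antibody-captured acceptor beads. Enzyme at 20 nM was preincubated 15 min with test compounds; peptide 500 nM and SAM 20 uM then reacted for 2 h.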
The depositor's hits bear a star; ? = inconclusive; nt = no result given; ! = not active in a repeat; [ ] = dose if it differs, or a comment. A selection: hits, their analogues and other compounds. The true share with any hit is near 12%. The call rests on the fitted dose curve; in most records, active means well fitted curve in the direction sought with a large enough effect; inconclusive means small, poorly fitted or top-dose-only effect, or another doubt; inactive means no such curve, though single readings can be large; an effect the other way counts as inactive or inconclusive. Potency means the concentration at half of the fitted maximal effect.

SMILES | Sfp inh | BAZ2B inh | HP1b chromo inh | PLK1 PBD block | JMJD2A Tudor inh | G9a inh
COc1ccc(-n2c(O)c(/C=C3\C=Nc4ccc(Br)cc43)c(=O)[nH]c2=O)c(OC)c1 | -21% | ? | 5% | 2.1µM* | ? | 32µM*
CCCCCCCCCCCCCCCC[N+](C)(C)C | 45µM*! | 6% | 52% | -25% | -1% | 8.9µM*!
O=C(O)c1cccc2c1NC(c1cccc([N+](=O)[O-])c1)C1CC(Sc3ccccc3[N+](=O)[O-])C(Cl)C21 (configuration not stated) | 40µM* | 22µM* | ? | 13µM* | 22µM* | 16µM*
Cc1cc(=O)n(-c2ccccc2)n1C | 12% | nt | 24% | -16% | -14% | 17%[21.5 µM]
CC(C)COC(=O)OCN1C(=O)CN(CCN2CC(=O)N(COC(=O)OCC(C)C)C(=O)C2)CC1=O | 18% | 1% | 48% | -8% | -7% | 13µM*!
C[C@](O)(CS(=O)(=O)c1ccc(F)cc1)C(=O)Nc1ccc(C#N)c(C(F)(F)F)c1 | 12% | nt | nt | nt | nt | ?
O=C(Cc1ccccc1)N1CCN(Cc2ccc(Cl)cc2)CC1 | nt | nt | ? | -11% | 10µM* | nt
C=CCn1c(O)c(/C(C)=N/NC(=S)Nc2ccccc2)c(=O)[nH]c1=O | 35µM* | -3% | 6% | -25% | ? | -124%[59 µM]
CN1CN=C(N[N+](=O)[O-])N(Cc2ccco2)C1 | 10% | -31% | 35% | -3% | -11% | -9%[59 µM]
Clc1ccc(Sc2oc(/C=N/n3cnnc3)cc2Br)cc1 | -3% | 10% | 9% | -9% | 89µM* | -2%
CCOC(=O)c1c(C)c(P(=S)(N2CCOCC2)N2CCOCC2)n(C)c1C | 32µM* | ? | ? | 27µM* | -25% | 6.3µM*
CCOc1ccc(-n2c(-c3ccoc3)nc3ccccc3c2=O)cc1 | -27% | -18% | -1% | -12% | -7% | ?
N#CSCC(=O)N1c2ccccc2CCc2ccccc21 | -21% | -6% | 44% | 11µM* | -9% | ?
COc1ccc(OC)c(CN2CCN(C(=O)COc3cccc(C)c3)CC2)c1 | ? | ? | ? | -2% | 3.5µM* | 7.1µM*
NC(=O)c1cccn(Cc2ccc(C(F)(F)F)cc2)c1=O | -1% | -4% | 62% | -17% | -14%[11.4 µM] | 12%
CCC(CC)N1CCN(C(=O)Cc2ccccc2)CC1 | -7% | ? | ? | 0% | 3.2µM* | 11µM*
O=C(NCCCCc1ccccc1)c1ccccc1Br | nt | nt | 53% | -2% | -1% | nt
COc1ccccc1NC(=O)N(Cc1ccc2c(c1)OCO2)C1CCN(Cc2ccccc2)CC1 | nt | ? | -4% | nt | ? | ?
CCOC(=O)c1ccc(NC(c2ccc(N(C)C)cc2)P(=O)(OC(C)C)OC(C)C)cc1 (configuration not stated) | -6% | 32µM* | ? | 2% | 50µM* | 35µM*
COC(=O)C1=Nc2ccccc2/C1=C\c1c(O)n(-c2cc(OC)ccc2OC)c(=O)[nH]c1=O | ? | 79µM* | ? | 3.4µM* | -15%[57.1 µM] | ?
O=C(c1ccccc1F)c1cn(CC(=O)N2CCCC2)c2ccccc12 | -11% | 14% | ? | 3µM* | ? | 10%
COc1cccc(-n2c(CNC(=O)OC(C)(C)C)n[nH]c2=S)c1 | 50µM* | 32% | 30% | -9% | 10µM* | 28µM*
COCCNC(=O)Cn1cc(C(=O)c2ccccc2F)c2ccccc21 | 5% | -10% | 4% | 30µM* | -11%[57.1 µM] | ?
CCCNc1nc(-c2cc(C(=O)Nc3ccccc3)on2)cc(C(C)C)n1 | nt | nt | 52% | -10% | -9% | nt
C=CCn1c(O)c(C(C)=Nc2cccc(C(=O)O)c2)c(=O)[nH]c1=O | -2% | -37% | 17% | -7% | 1% | 50µM*
SMILES | Sfp inh | BAZ2B inh | HP1b chromo inh | PLK1 PBD block | JMJD2A Tudor inh | G9a inh
Nc1c(C(=O)Nc2ccc(Br)cc2F)sc2nc3c(cc12)N1CCC3CC1 | nt | -3% | 40% | nt | ? | ?
O=C(O[C@@H]1Cc2c(O)cc(O)cc2O[C@@H]1c1cc(O)c(O)c(O)c1)c1cc(O)c(O)c(O)c1 | 11µM* | 8.9µM* | nt | nt | nt | 1.8µM*
CC(=O)Nc1c(I)c(C(=O)O)c(I)c(N(C)C(C)=O)c1I | 29% | nt | nt | nt | nt | ?
CC(C)C1C(=O)N2CCC[C@H]2[C@]2(O)O[C@](NC(=O)[C@@H]3C=C4c5cccc6[nH]cc(c56)C[C@H]4N(C)C3)(C(C)C)C(=O)N12 (some centres not stated) | ? | nt | nt | nt | nt | -33%[59 µM]
COc1cc(CN2CCN(C(=O)COc3ccccc3)CC2)cc(OC)c1OC | -23% | ? | -20% | 1% | 3.2µM* | ?
COc1cccc2c1C13CC[N+]4(CC5CC5)CO[C@]1(CCC(=O)C3)C4C2 | 21% | nt | nt | nt | nt | 21%[59 µM]
COc1ccc(NC(=O)N2CC3(CCN(C(=O)Oc4ccccc4)CC3)C2)cc1 | 11% | nt | nt | nt | nt | -9%[12.7 µM]
COc1cc(OC)cc(C(=O)NC(=S)N2C[C@H]3C[C@H](C2)c2cccc(=O)n2C3)c1 | -23% | ? | 2% | -12% | -28% | 50µM*
CC[C@H](C)[C@H](NC(=O)[C@H](CCCN=C(N)N)NC(=O)[C@H](CCCN=C(N)N)NC(=O)[C@H](CC(C)C)NC(=O)[C@H](Cc1ccccc1)NC(=O)CNC(=O)CNC(=O)[C@@H](N)Cc1ccc(O)cc1)C(=O)N[C@@H](CCCN=C(N)N)C(=O)N1CCC[C@H]1C(=O)N[C@@H](CCCCN)C(=O)N[C@@H](CC(C)C)C(=O)N[C@@H](CCCCN)C(=O)O | ? | nt | nt | nt | nt | 37%[59 µM]
C=CCc1cccc(C=Nc2c[nH]c(=O)[nH]c2=O)c1O | 11% | ? | 0% | 27µM* | 40µM* | -10%
O=C(COc1ccc(Br)cc1)N1CCN(Cc2ccncc2)CC1 | -7% | -3% | ? | -15% | 1µM* | 18µM*
